Source: PubChem BioAssay (National Center for Advancing Translational Sciences (NCATS))
Hits are enriched below; roughly 19% of the tested compounds scored in any of these assays.
KB-3-1 tox = kills parental KB-3-1 adenocarcinoma cells. KB-3-1 viability, CellTiter-Glo ATP luminescence, 72 h. Potency, µM (highest dose often 46.1 µM), most hits filed as cytotoxic. 1.4% of 400,000 active; note: nearly all actives have a fitted effect of over 60% in size
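Viability of parental KB-3-1 cells, measured by CellTiter-Glo luminescence, followed a 72 h incubation at 37 °C with pinned compounds in phenol-red-free DMEM containing 10% FBS.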
HT1080 IDH1KD tx = toxicity to HT-1080 IDH1 knockdown cells (counter line); HT-1080 IDH1 knockdown viability, ATP luminescence, 48 h; AID 686971; Potency, µM (doses to about 46.1 µM), for the others: at the top dose activity, negative = toxicity, hits mostly cytotoxic; 2% of 360,000 active;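 note: 0% = DMSO wells and -100% = cell-free medium wells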
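Luminescent ATP read-out (CellTiter-Glo, 10 min at room temperature) after 48 h compound exposure at 37 °C gave viability of IDH1-knockdown HT-1080 cells. Activity was normalised to DMSO and cell-free wells, then fitted as concentration-response curves.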
DT40 TDP1 CPT = growth inhibition of DT40 Tdp1-/-;hTDP1 cells with camptothecin (screen for TDP1 inhibitors). Potency, µM (doses to about 46.2 µM), without a hit: top-dose activity change, negative = growth inhibition, hits mostly inhibitors. 12% of 420,000 active. chicken DT40 Tdp1-/-;hTDP1 cells + 20 nM CPT, ATP luminescence, 48 h; note: nearly all actives have a fitted effect of over 55% in size
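Cell growth measured by CellTiter-Glo luminescence after a minimum 48 h, 37 C compound exposure with 20 nM CPT in Tdp1-knockout DT40 cells stably expressing hTDP1, seeded 400/well; qHTS titration format.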
HT1080-NT tox = kills 2HG-producing HT-1080-NT fibrosarcoma cells; HT-1080-NT fibrosarcoma viability, CellTiter-Glo ATP luminescence, 48 h; Potency, µM (titrated, usually from 46.1 µM), without a hit: at the highest dose activity, negative = less viability, actives largely listed as cytotoxic; 1.6% of 360,000 active; AID 686970;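 note: NT is the 2HG producing partner of a matched IDH1 knockdown line; 0% = DMSO-treated cells and -100% = media-only wells without cells; nearly all actives have a fitted effect of over 55% in size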
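A 48-hour cytotoxicity screen used HT-1080-NT cells plated 2 hours before compound delivery. ATP-based CellTiter-Glo luminescence measured viability, normalized to DMSO and no-cell controls.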
KB-V1 cytotox = kills drug-selected multidrug resistant KB-V1 cells | AID 1347076 | 3.4% of 400,000 active | KB-V1 MDR cells viability, CellTiter-Glo, 72 h | Potency, µM (highest dose often 46.1 µM), actives largely listed as cytotoxic; note: nearly all actives have a fitted effect of over 60% in size
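Luminescent ATP read-out (CellTiter-Glo, 10 min) measures survival of drug-selected KB-V1 MDR cells after 72 h, 37 degrees C compound exposure. Medium: phenol-red-free DMEM, 10% FBS. Values from fitted concentration-response curves.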
DT40 TDP1 no CPT = qHTS for Inhibitors of human tyrosyl-DNA phosphodiesterase 1 (TDP1): qHTS in cells in absence of CPT. DT40 Tdp1-/- hTDP1 cells, no CPT, ATP luminescence, 48 h. Potency, µM (doses to about 46.2 µM), for inactives: at the highest dose activity change, negative = growth inhibition, actives largely listed as inhibitors. 15% of 420,000 active. AID 686978, 2013; note: nearly all actives have a fitted effect of over 55% in size
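Luminescent ATP content (CellTiter-Glo) served as the growth readout. Knockout chicken DT40 cells expressing human TDP1 were exposed to compounds without camptothecin for a minimum 48 hr at 37 °C.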
Active calls of the source: *; i = inactive; ? = inconclusive; . = no result given; [ ] = dose if it differs, or a comment. Calls come from the whole dose curve; as a rule, active = well fitted curve in the direction sought with a large enough effect; inconclusive = small, poorly fitted or top-dose-only effect, or another doubt; inactive = no such curve, though single readings can be large; an effect the other way counts as inactive or inconclusive. Unless noted, % is set by controls: 0 for no effect and ±100 for the full control effect; potency is the fitted concentration of half-maximal effect.

SMILES	KB-3-1 tox	HT1080 IDH1KD tx	DT40 TDP1 CPT	HT1080-NT tox	KB-V1 cytotox	DT40 TDP1 no CPT
O=C(COC(=O)c1cc(S(=O)(=O)N2CCCCC2)ccc1N1CCOCC1)NC1CCS(=O)(=O)C1 (stereo unspecified)	i	16.5%	5.1%	?	i	-1.6%
COc1ccc(-c2cc(C(=O)N3CCN(c4ccccc4O)CC3)c3ccccc3n2)cc1	i	7.3%	?	0.2%	?	?
CCCc1cc(NCc2ccccn2)n2nc(C)c(-c3ccccc3)c2n1	?	?	0.581µM*	-24.7%	i	0.92µM*
CC1Sc2ccc(S(=O)(=O)N3CCC(C(=O)NCc4ccco4)CC3)cc2NC1=O (stereo unspecified)	i	-8.2%	?	-1.2%	i	?
CC(C)CCNC(=O)C12CN(Cc3ccccc3)CC1C(c1ccc([N+](=O)[O-])cc1)=NO2 (stereo unspecified)	?	-13.3%	?	-7.0%	i	?
COc1ccc(CCN(Cc2cccs2)S(=O)(=O)c2ccc(S(=O)(=O)N3CCC(C)CC3)cc2)cc1OC	i	3.6%	-28.0%	5.0%	i	?
CC1CN(c2nc(-c3ccc(Br)cc3)nnc2-c2ccccc2)CC(C)N1 (stereo unspecified)	i	-1.0%	13µM*	-12.8%	i	10.3µM*
Cc1noc(C)c1CCC(=O)NC1CCCN(Cc2ccc(CC(C)C)cc2)C1 (stereo unspecified)	?	-23.9%	18.4µM*	-12.8%	i	14.6µM*
COc1ccc(-c2cc(C(=O)N3CCCCCC3)c3ccccc3n2)c(OC)c1	i	-12.2%	?	2.2%	i	11.6µM*
COc1ccc(OC)c(S(=O)(=O)Nc2ccc(-c3ccc4nnc(C)n4n3)cc2)c1	i	?	8.2µM*	-23.9%	i	8.2µM*
COc1ccc(Br)cc1C1Sc2ccccc2NC2=C1C(=O)c1ccccc12 (stereo unspecified)	?	.	?	.	?	13µM*
Cc1ccc(S(=O)(=O)N/N=C/c2cccc3nccnc23)cc1	i	-4.1%	13µM*	2.0%	i	14.6µM*
CCc1nc2c(sc3nc4c(cc32)COC(C)(C)C4)c(=O)n1Cc1ccco1	?	13.3%[9.24 µM]	23.1µM*	?	11.6µM*	23.1µM*
CN(c1ccccc1)S(=O)(=O)c1cccc(NC(=O)c2cc3ccccc3oc2=O)c1	i	0.0%	?	25.2%	i	?
Nc1cc2cccnc2cc1Cl	i	-5.4%	-14.1%	0.4%	i	3.4%
CC(C)C[C@H]1CN([C@@H](CC(C)C)CN2CCCC2CN2C(=S)NC[C@@H]2Cc2ccccc2)C(=S)N1CC1CCCCC1 (stereo partly specified)	i	16.4µM*	16.4µM*	-28.7%	?	?
O=C(Nc1ccc2oc(-c3ccc4ccccc4c3)nc2c1)c1ccc2c(c1)OCCO2	i	?	5.8µM*	?	2.59µM*	8.2µM*
CCCCCCN=C1CC(C)(C)CC(=O)/C1=C(/O)CCC	i	-1.4%	?	1.1%	i	16.4µM*
CC(C)(C)N1C(=O)[C@H]2[C@@H](c3ccc(Br)cc3)N3C(=O)N(c4ccc(Br)cc4)C(=O)[C@@]3(Cc3ccccc3)[C@H]2C1=O	i	-3.7%	20.6µM*	0.5%	i	?
Cc1oc(-c2ccccc2F)nc1CN1CCC(C(=O)NCc2cccnc2)CC1	i	2.4%	1.4%	-5.5%	i	1.5%
Cc1cc2oc3cc(NCCC4CCCN4C)ccc3c(=O)c2cc1C (stereo unspecified)	i	?	8.2µM*	?	i	5.8µM*
CCOC(=O)C1(C)CCCN(C(=O)c2cccc(C#N)c2)C1 (stereo unspecified)	i	20.0%	-7.4%	15.6%	i	2.1%
CCOc1ccc(OCCC(=O)N2CCN(S(=O)(=O)c3ccc(OCC)cc3)CC2)cc1	.	5.0%	-9.1%	-1.8%	.	-17.9%
Cc1ccc(-c2cc(C(=O)N3CCOCC3)c3ccccc3n2)o1	i	?	?	?	i	18.4µM*
COc1ccc(OC)c(CN2CCN(C(=O)c3ccc(F)cc3)CC2)c1	i	3.0%	-1.9%	11.2%	i	-1.7%
SMILES	KB-3-1 tox	HT1080 IDH1KD tx	DT40 TDP1 CPT	HT1080-NT tox	KB-V1 cytotox	DT40 TDP1 no CPT
Cc1nc2ccc(NC(=O)c3ccco3)cc2s1	i	14.5%	3.1%	9.1%	i	-3.1%
CCOc1ccccc1C(=O)Nc1ccc2c(c1)C(=O)NC2=O	i	14.3%	11.7%	15.1%	?	8.8%
CC(C)Cc1ccc(CN2CCCC(NC(=O)c3nn(C)c(=O)c4ccccc34)C2)cc1 (stereo unspecified)	i	-1.1%	?	-7.5%	i	?
CCc1ccc(N2CCN(S(=O)(=O)CC34CCC(CC3=O)C4(C)C)CC2)cc1 (stereo unspecified)	?	-15.7%	-53.4%	-0.9%	?	20.6µM*
COc1ccccc1CNC(=O)C(Cc1ccccc1)NC(=O)c1ccccc1 (stereo unspecified)	i	3.7%	?	4.3%	i	?
C[C@]12C(=O)N(c3ccc(Cl)cc3)C(=O)N1[C@@H]1c3ccccc3OC[C@@H]1[C@H]2c1ccccc1	i	-1.3%	?	0.2%	i	23.1µM*
CCn1c(=O)c2c(nc(SCC(=O)N3CCCC(C)C3)n2C)n(C)c1=O (stereo unspecified)	i	9.2%	-5.1%	6.8%	?	-10.7%
CC(=O)c1cccc(NC(=O)N2CCC(NC(=O)C3CCCCC3)CC2)c1	i	-4.3%	7.0%	-0.2%	i	-4.8%
CC(C)=CCC/C(C)=C/CNC(=O)C[C@H]1C[C@H](C(=O)N2CCOCC2)[C@@]2(CCC3CCCC3)c3[nH]c4cc(-c5ccco5)ccc4c3CCN2C1=O	?	-13.0%	18.4µM*	-13.2%	i	?
CSc1ccc(-c2sc(Nc3ccccc3)n[n+]2-c2ccccc2)cc1	i	-4.6%	16.4µM*	-5.4%	i	?
Oc1c(Cl)cc(CN2CCOCC2)c2cccnc12	?	5.8µM*	0.651µM*	7.31µM*	i	1.03µM*
CC(=O)c1ccc(N2CCN(C(=O)c3cc(S(=O)(=O)N4CCOCC4)ccc3C)CC2)cc1	i	0.8%	-21.3%	1.9%	i	-27.2%
CN1CCc2nc(SCC(=O)Nc3ccc(OC(F)(F)F)cc3)c(C#N)c(-c3cccs3)c2C1	?	10.5%	14.6µM*	4.6%	i	23.1µM*
Cc1ccc(C)c(NC(=O)c2cnn3ccccc23)c1	?	-10.2%	5.8µM*	1.3%	i	11.6µM*
COc1ccc(C2NC(=O)NC(C)=C2C(=O)OC2CCCCC2)cc1 (stereo unspecified)	i	3.2%	18.4µM*	-1.7%	i	?
CC1CCN(C(=O)C(C)NCc2ccc(F)cc2)CC1 (stereo unspecified)	i	-4.9%	?	-8.4%	i	20.6µM*
CC(=O)c1ccc(-c2cccc([C@H]3[C@@H]4C=CC[C@@H](C)[C@@H]4C(=O)N3Cc3ccccc3)c2)cc1	i	?	10.3µM*	?	i	13µM*
CCOC(=O)C1=C(C)N(C[C@@H]2CC[C@@H](Cc3ccc(-c4ccccc4)cc3)O2)C(=O)NC1c1ccc(Cl)cc1 (stereo partly specified)	?	-1.9%	?	-1.3%	i	20.6µM*
